From PubChem BioAssay
Compounds with a hit are over-represented: about 7.9% of the library has one in this group of screens.
MARV entry inh: inhibitors of Marburg virus binding or cell entry | Marburg virus pseudotyped entry inhibition, cell reporter | Potency, µM (series often up to 37.8 µM), for the others: at the highest dose activity change, negative = inhibition, most hits filed as inhibitors | 300,000 compounds, 1.8% hits | AID 540276; calls by dose curve; tested in HEK293 cells; also: potency is read from the fitted curve at half-maximal effect
HCMV antiviral: human cytomegalovirus inhibition; HFF cells, HCMV-luciferase reporter, 72 h; active compounds read low; activity change, negative = inhibition, % at 57.5 µM; 410,000 compounds, 4.5% hits; AID 1259415; in the data active = activity change below about -60%; inconclusive = no clear call, values can overlap the other calls; inactive = above about -39%
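Two compound doses tested in HFFs infected with HCMV-luciferase, MOI 1 PFU/cell, 72 h at 37C. Lysate luminescence read with OneGlo; data normalized against buffer-only and 10uM Salinomycin inhibitor controls.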
FMDV inh: blocks foot and mouth disease virus | FMDV antiviral cell-based qHTS | Potency, µM (series often up to 57.9 µM), inactives show at the highest dose activity change, negative = inhibition, actives largely listed as inhibitors | 410,000 compounds, 1.2% hits | AID 1159524; calls by dose curve; tested in HEK293T cells; also: read-out not given here; potency is read from the fitted curve at half-maximal effect; nearly all actives have a fitted effect of over 45% in size
Lassa entry inh: inhibitors of Lassa virus binding or cell entry. Potency, µM (series often up to 37.9 µM), inactives show at the top dose activity change, negative = inhibition, actives largely listed as inhibitors. Lassa virus pseudotype entry inhibition, cell reporter. 300,000 compounds, 1.2% hits; calls by dose curve; tested in HEK293 cells; also: potency is read from the fitted curve at half-maximal effect; nearly all actives have a fitted effect of over 50% in size
HCV inh: inhibitors of hepatitis C virus infection | Huh7.5.1 HCVcc-Cre infection, luciferase reporter, 44 h | Potency, µM (titrated, usually from 41.8 µM), for inactives: at the top dose activity change, negative = inhibition, hits mostly inhibitors | 340,000 compounds, 3.4% hits; active = well fitted inhibition curve with a large enough effect; inconclusive = small, poorly fitted or top-dose-only effect, or another doubt; inactive = no such curve, though single readings can be large or run the other way; also: potency is read from the fitted curve at half-maximal effect
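Cells seeded at 1,000/well and cultured 4 h, then compounds added followed by HCVcc-Cre virus (~0.5 moi). After 44 h further culture, luciferase substrate was added, plates held 15 min at room temperature, and luminescence read for 15 sec.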
Active calls of the source: *; ? = inconclusive; . = not tested or not shown; [ ] = another dose, or the depositor's remark. % is scaled to controls: 0 for no effect and ±100 for the full control effect.

SMILES	MARV entry inh	HCMV antiviral	FMDV inh	Lassa entry inh	HCV inh
CCOC(=O)c1ccccc1NC(=O)CN(c1cccc(C)c1C)S(=O)(=O)c1ccccc1	?	-37.9	-28.1%	?	.
OC(CN1CCC(Cc2ccc(F)cc2)CC1)c1ccc(Cl)cc1 (stereo not given)	7.08µM*	.	-4.9%	?	.
COc1ccc(OC)c(NC(=O)C(C)n2c(=O)c(-c3ccccc3NC(C)=O)nc3ccccc32)c1 (stereo not given)	-10.0%[46.1 µM]	-1.8	-9.9%	-11.0%[46.1 µM]	.
Oc1ccc(N=Nc2n[nH]c(-c3ccc(Cl)cc3)n2)cc1	1.9%	-94.9*	56.4%	.	-13.1%
Cc1ccc(CNC(=O)c2ccc(N3CCC4(CC3)CC(c3ccccc3)=NO4)c(NC(=O)c3ccc(Cl)c([N+](=O)[O-])c3)c2)cc1	.	7.1	-4.5%	.	11.2µM*
Cc1cccc(C(=O)N2CCc3cc(CNC(=O)c4ccnn4C)ccc32)c1	.	3.8	20µM*	?	.
O=C(CSc1nc(-c2cccc(F)c2)[nH]c1-c1ccccc1)Nc1ccc2c(c1)OCCO2	?	-106.2*	?	10µM*	.
CCOC(=O)c1c(NC(=O)COC(=O)c2nc(Cl)ccc2Cl)sc(C(=O)N(C)C)c1C	25.0%	-2.6	2.1%	4.8%	4.7%
C=CC[C@@H]1C=C[C@H](ON=C(C)CCN2CCCCc3nc(C)c(C)cc32)[C@H](CO)O1	-22.6%[14.2 µM]	.	.	.	.
CCC(=O)N1CC2(CN(C(=O)NC(C)C)C2)c2c(n(C)c3cc(OC)ccc23)[C@H]1CO	.	15.3	.	.	.
Cc1occc1C(=O)N1CCCC(N2CCN(c3cccc(C(F)(F)F)c3)CC2)C1 (stereo not given)	.	?	-9.1%	.	?
COC(=O)/C=C1\S/C(=N\N=C\CC(=O)OC)NC1=O	-6.2%[46.1 µM]	25.5	-11.8%	-5.2%	-9.1%
O=C(CSCc1ccc(F)cc1)N1CCOCC1	4.3%	39.0	48.6%	11.5%	16.3%
COc1ccc(CCNCCC(c2ccccc2)c2ccccc2)cc1OC	.	24.0	?	.	.
Oc1cccc2c(NC(=S)Nc3ccc(OC(F)F)cc3)cccc12	?	-98.8*	?	?	-15.5%
O=C(CCN1CCCCC1)Nc1cccc(Cl)c1	11.5%	-13.6	-21.4%	0.9%	0.9%
Cc1cccc(N2CCN(C(=O)c3ccc(CNc4c(N5CCC(C)CC5)c(=O)c4=O)cc3)CC2C)c1 (stereo not given)	.	-60.5*	?	.	?
Cc1cccc(C)c1NC(=O)C[N+](C)(C)C	-1.5%	.	-25.8%	.	.
CCOc1ccccc1CNC(=O)C1CCN(C(=O)N2CC(CC)Oc3ccc(C)cc32)CC1 (stereo not given)	.	16.2	35.5µM*	?	.
CCN(c1ccccc1)c1nc(Cl)nc2c1cnn2C	3.9%[46.1 µM]	-17.6	-26.4%	-22.6%[46.1 µM]	?
Nc1cc(-c2ccc(Br)cc2)nn1S(=O)(=O)c1cccc2nsnc12	.	-13.2	-15.4%	.	11.2µM*
COc1ccc(-c2nc(-c3ccc(NC(=O)c4ccncc4)cc3)no2)cc1OC	?	.	8.91µM*	-18.8%	?
Cc1ccc(Cn2c(SCC(=O)NCC3CCCO3)nc3ccsc3c2=O)cc1 (stereo not given)	-10.8%[46.1 µM]	0.4	-3.2%	-14.8%	8.91µM*
C[C@H](CO)N1C[C@H](C)[C@@H](CN(C)Cc2ccc(Cl)c(Cl)c2)Oc2c(NC(=O)C3CC3)cccc2C1=O	.	-10.2	2.6%	.	?
Cc1ccc(NC(=O)CCC(=O)N2Cc3ccccc3Oc3ncccc32)cc1F	.	2.0	-13.2%	-2.0%[46.1 µM]	.
SMILES	MARV entry inh	HCMV antiviral	FMDV inh	Lassa entry inh	HCV inh
COc1ccc2[nH]c3nc(SCc4nnc(-c5ccccc5)o4)nnc3c2c1	-25.1%	-94.3*	-13.3%	?	?
O=C(COc1ccc(Br)cc1CO)Nc1ccccc1F	?	54.4	10.1%	9.2%	25.1µM*
CO/N=C/NC(=O)NOCc1c(Cl)cccc1Cl	-4.8%	-104.0*	0.0%	19.0%	-11.0%
O=C(Nc1ccc(Cl)c(Cl)c1)Nc1cc(S(=O)(=O)N2CCOCC2)ccc1N1CCCC1	?	-67.5*	-16.2%	?	?
CC(C)c1ccc(NC2(C#N)C(=O)Nc3ccccc32)cc1 (stereo not given)	3.9%	-71.7*	1.0%	8.9%	8.7%
Cc1cc(OCC(=O)Nc2ccc(S(=O)(=O)N3CCN(C)CC3)cc2)ccc1Cl	?	-13.0	-29.1%	-9.8%	?
COc1ccc(CCNC(=O)CSC(=O)c2ccccc2)cc1OC	.	-60.2*	-13.5%	.	-1.7%
